Bioassay records deposited in PubChem by several laboratories.
In the library only some 3.3% were active in any assay of this set; here they are far more common.
NCF1 inh: p47phox (human) inhibition. P14598. p47phox/p22phox peptide binding, fluorescence polarization, 2 h. inhibition, % at 24.7 µM. 220,000 tested, 0.53% active. AID 1274;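 also: 0% = p47phox with labelled peptide and 100% = labelled peptide alone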
eIF4E 4G PPI: blocks eIF4E binding to eIF4G. TR-FRET eIF4E-eIF4GI(517-606) binding, 2 h. 220,000 tested, 0.37% active. AID 782. inhibition, % at 21.7 µM;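 also: 0% = full FRET control wells and 100% = background wells lacking eIF4GI fragment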
Mcl1-Noxa inh: Mcl-1/Noxa interaction inhibition. Q07820. TR-FRET Mcl-1/Noxa peptide binding, 2 h. inhibition, % at 21.7 µM. 220,000 tested, 1.5% active;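 active = compounds that cut the protein-peptide binding signal by more than 50% relative to plate controls in a single-dose test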;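 also: His-tagged Mcl-1 with rhodamine Noxa BH3 peptide and terbium anti-His antibody; 0% = Mcl-1 plus Noxa peptide wells and 100% = peptide-only wells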
Target sequence (Q07820 whole entry, looked up): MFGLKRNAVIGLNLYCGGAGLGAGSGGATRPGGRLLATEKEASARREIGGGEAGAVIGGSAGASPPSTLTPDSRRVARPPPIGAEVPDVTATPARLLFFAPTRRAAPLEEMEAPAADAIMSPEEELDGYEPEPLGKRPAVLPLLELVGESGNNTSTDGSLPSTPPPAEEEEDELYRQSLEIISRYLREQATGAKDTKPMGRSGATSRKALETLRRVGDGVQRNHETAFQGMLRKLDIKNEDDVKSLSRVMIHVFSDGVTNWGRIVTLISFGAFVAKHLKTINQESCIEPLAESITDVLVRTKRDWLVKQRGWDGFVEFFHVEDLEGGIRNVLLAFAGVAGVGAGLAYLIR
14-3-3 Bad inh: disrupts binding of bovine 14-3-3 zeta to phospho-Bad peptide | P63103 | TR-FRET 14-3-3zeta/Dy647-pBad peptide displacement, 1 h | 220,000 tested, 0.71% active | inhibition, % at 21.7 µM;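 active = inhibition above about 70%, limit read from the data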;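 also: 0% = full 14-3-3 plus peptide FRET controls and 100% = background without 14-3-3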
Target sequence (P63103 whole entry, looked up): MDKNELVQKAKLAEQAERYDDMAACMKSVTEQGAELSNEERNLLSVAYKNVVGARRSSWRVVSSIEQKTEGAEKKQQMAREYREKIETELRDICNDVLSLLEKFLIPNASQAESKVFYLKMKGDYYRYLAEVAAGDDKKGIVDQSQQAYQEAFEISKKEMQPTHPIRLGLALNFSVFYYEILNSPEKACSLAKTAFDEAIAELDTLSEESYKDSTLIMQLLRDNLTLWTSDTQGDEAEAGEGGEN
Mcl-1 Bim block: disrupts Bim peptide binding to human Mcl-1 | Q07820 | Bead-based flow cytometry, Bim peptide-Mcl-1 binding | inhibition, % at 10 µM | 190,000 tested, 0.1% active | AID 1009; in the data active = inhibition above about 40%;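 also: 0% = no compound tracer wells and 100% = peptide blocker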
Mcl1-Bid inh: disrupts binding of human Mcl-1 to Bid peptide; 220,000 tested, 0.97% active; Q07820; inhibition, % at 21.7 µM; TR-FRET Mcl-1/Bid-Dy647 peptide binding, 1536-well;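 active = compounds that cut the binding signal by more than half at the single screening dose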;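 also: His-tagged Mcl-1 with europium anti-His antibody binding Bid BH3 peptide; 0% = Mcl-1 plus peptide wells and 100% = peptide-only wells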
* marks the source's active call; other numbers are inactive results; x = not tested or not shown; + = active, no number; [ ] = dose if it differs, or a comment.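 The calls were made as follows, unless noted: active = inhibition above about 30% (limit read from the data); inactive = the rest.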

SMILES	NCF1 inh	eIF4E 4G PPI	Mcl1-Noxa inh	14-3-3 Bad inh	Mcl-1 Bim block	Mcl1-Bid inh
C=C(C)Cn1c(-c2ccncc2)n[nH]c1=S	-7	0	0	-7	-2	-37
COc1ccc(-c2nn(-c3ccccc3)cc2CO)cc1	-12	0	3	3	-4	-4
Cc1ccc(NC(=O)CSc2nc3ccccc3c3nc4ccccc4n23)cc1	27	-13	20	54	1	62*
COc1ccc2c(=O)cc(-c3ccccc3F)oc2c1	-12	2	4	1	x	-8
O=C(O)C(=O)Cc1c[nH]c2ccccc12	-22	3	46	12	-1	-3
NC(=O)C1CCN(C(=O)CCC(=O)c2ccc(Br)cc2)CC1	-10	4	-11	-9	0	-13
CSc1c(C#N)c(N)nc2sc(C(=O)c3ccc(Cl)c(Cl)c3)c(N)c12	4	-5	21	40	x	52*
COc1ccc(/C=C/C(=O)NCC(=O)N/N=C/c2cc(Br)ccc2OC)cc1	101*	-1	-22	5	-4	6
CC(=O)c1cc(-c2ccc(F)cc2)n(CCC(=O)Nc2cccnc2)c1C	5	-1	0	-3	0	-31
CCC(=O)N(CC)Cc1cc(=O)[nH]c2ccccc12	10	0	14	6	0	-2
O=C(NC(=O)c1ccc(Cl)cc1)Nc1ccc(-c2cnco2)cc1	12	-8	-139	78*	x	6
N#Cc1ccc(CSc2nnc(NC(=O)c3ccc4ncsc4c3)s2)cc1	-8	75*	-97	86*	-6	-82
CC(=O)Oc1ccc(C(c2ccc(OC(C)=O)cc2)c2ccccn2)cc1	-2	4	32	-5	-2	87*
CC1(c2ccc(Cl)cc2Cl)OCC(Cn2ccnc2)O1 (centres undefined)	-12	-1	23	41	1	80*
Nc1cc2c(cc1[N+](=O)[O-])OCCOCCOCCO2	0	1	10	-8	3	-31
CCc1nnc(NC(=O)CSc2nnc(-c3cccnc3)n2C)s1	-4	-3	8	-8	0	-22
N#C/C(=C\c1ccc(N2CCCC2)c([N+](=O)[O-])c1)c1nc2ccccc2[nH]1	8	-40	36	19	-2	68*
Cc1c(C(=O)OC(C)C)[nH]c2c1C(=O)CCC2	+	5	-3	-14	-2	-20
O=S(=O)(c1ccc(Cl)cc1)n1c(Cc2ccccc2)nc2ccccc21	-11	13	18	-15	-1	-2
Cn1c(=O)c2c(ncn2CC(=O)OCC(=O)NC(c2ccccc2)c2ccccc2)n(C)c1=O	-5	-1	-7	-4	0	-5
Cc1ccc(NC(=O)c2cc(-c3ccc(C)o3)nc3ccccc23)cc1	-16	-3	36	-2	1	-17
CC(NC(=O)COC(=O)c1cc(NS(=O)(=O)c2ccc(Cl)c([N+](=O)[O-])c2)ccc1O)C1CC2CCC1C2 (centres undefined)	-9	14	3	-17	-1	-3
Cc1cccc(N2CCN(C(=O)Cn3sc4nc(C)cc(C)c4c3=O)CC2C)c1 (centres undefined)	-5	10	59*	-7	-4	-52
COc1ccc2nc(Nc3sc4c(c3C(N)=O)CCCC4)sc2c1	-24	4	100*	-7	-3	-9
Cc1nc(CC(C)C)cc(C(=O)N2CCCC(CNS(=O)(=O)c3cccs3)C2)n1 (centres undefined)	-6	-2	0	2	0	-18
SMILES	NCF1 inh	eIF4E 4G PPI	Mcl1-Noxa inh	14-3-3 Bad inh	Mcl-1 Bim block	Mcl1-Bid inh
Cc1cccc(C)c1N1C(=O)[C@@H]2C(c3ccccc3Cl)=NO[C@@H]2C1=O	-1	-1	-8	-3	x	-12
CCn1c(-c2cc3c(C(F)(F)F)nn(C)c3s2)n[nH]c1=S	-7	16	72*	7	-2	-33
Cc1cccc(-n2[nH]c3c4c(ccc3c2=O)C(=O)c2ccccc2C4=O)c1	50*	4	55*	-1	-5	-9
COC(=O)c1cnc(Oc2ccc(NC(=O)NC(=O)c3ccccc3Cl)cc2)cc1C(F)(F)F	-5	2	9	-4	x	-4
O=C(O)/C=C/C(=O)Nc1ccc(Oc2ccc(NC(=O)/C=C/C(=O)O)cc2)cc1	-7	13	66*	11	0	-21
COc1ccc2cc(C(=O)NCc3ccco3)c(=Nc3ccc(C(=O)O)cc3)oc2c1	-7	0	1	12	0	-18
CCN(CC)CCCN1C(=O)CSC1c1ccc([N+](=O)[O-])cc1 (centres undefined)	5	2	18	-7	0	-21
Cc1ccc(Nc2nc(N)nc(CSC(=S)N3CCOCC3)n2)cc1	-6	4	11	2	-5	-55
CCOc1ccc(-c2ccc(/C=C3/C(=N)N4C=CSC4=NC3=O)o2)c([N+](=O)[O-])c1	0	23	129*	84*[fluorescence artefact?]	1	89*
O=C(O)CCCN1C(=O)/C(=C\c2ccco2)SC1=S	-13	0	1	4	-2	-87
CCCCOc1ccc(Cc2c(Cl)nc(SC)nc2N2CCOCC2)cc1	-10	-2	6	-15	45*	-15
CC(=O)Oc1ccc(/C=N/NS(=O)(=O)c2ccccc2)cc1	-13	-3	5	2	0	-23
CCOC(=O)NC(CC(=O)O)c1ccc(OC)c(OC)c1 (centres undefined)	68*	-9	-8	17	1	-18
CC(NCc1ccc2c(c1)OCO2)C(=O)NC1CCCc2ccccc21 (centres undefined)	-9	0	19	45	-2	69*
O=c1cc(-c2ccccc2)oc2cc(OCc3ccccc3)cc(O)c12	-14	0	10	11	1	-15
COc1cc(CN2CCN(C(=O)CC(C)C)CC2)cc(OC)c1O	-8	2	10	39	-8	51*
O=S(=O)(c1ccc(Cl)cc1)N1CCN(C2CCCCCC2)CC1	-3	2	20	-3	0	-10
CCCCN1CCc2[nH]c(=S)[nH]c(=O)c2C1	4	4	11	-1	-2	-45
COC(=O)c1ccccc1Nc1ccccc1	-4	-10	-10	-9	3	-27
Nc1cc2c(cc1[N+](=O)[O-])OCO2	x	16	79*	31	3	14
O=c1c(Cl)c2oc3ccccc3nc-2c2ccccc12	0	13	62*	38	9	48
Cc1ccc(NC(=O)CN2C(=O)N/C(=C/c3cc(C)n(-c4cccc(C(=O)O)c4)c3C)C2=O)cc1	-36	35*	73*	35	-1	-97
Cc1cc(N2CCN(C)CC2)n2cc(-c3ccc(F)cc3)nc2n1	0	-4	58*	7	-1	-22
